Reference: PubChem BioAssay
The source made the active and inactive calls. Unless noted, the rule behind the calls is not given here.

What was measured:
[1] = compound effects on lung adenocarcinoma cell viability – A549, calcein-AM fluorescence, 48 h, basal, profiling panel (AID 1162); details: higher = more signal; note: test concentration not given here
[2] = compound effects on differentiated 3T3-L1 adipocyte viability – cell-based, 3T3-L1 adipocytes, calcein-AM fluorescence, 48 h, basal, profiling panel (AID 1163); details: 3T3-L1 adipocytes viability, higher = more signal; note: test concentration not given here
[3] = compound effects on hepatocellular carcinoma cell viability – HepG2, calcein-AM fluorescence, 48 h, basal, profiling panel (AID 1164); details: higher = more signal; note: test concentration not given here
[4] = compound effects on multiple myeloma cell viability – MM1S, calcein-AM fluorescence, 48 h, basal, profiling panel (AID 1165); details: higher = more signal;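 note: viability of MM1S multiple myeloma cells under basal unstimulated conditions; test concentration not given here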
[5] = calcein-AM signal in unstimulated myeloma cells – cell-based, calcein-AM fluorescence, 48 h, PK04 Diversity Set, profiling panel (AID 1166); details: RPMI8226 myeloma viability, higher = more signal;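 note: cells grown under basal conditions without added stimulus; test concentration not given here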
[6] = JC-1 mitochondrial signal, unstimulated HepG2 cells – cell-based, JC-1 fluorescence, 24 h, 100 nL compound, profiling panel (AID 1167); details: HepG2 mitochondrial potential, higher = more signal; note: test concentration not given here
[7] = JC-1 mitochondrial signal, unstimulated adipocytes – cell-based, JC-1 fluorescence, 3T3-L1 adipocytes, 24 h, 100 nL compound, profiling panel (AID 1168); details: JC-1 mitochondrial fluorescence, higher = more signal, called active from +8 up or from −8 down; note: test concentration not given here
[8] = JC-1 mitochondrial signal, unstimulated myeloma cells – cell-based, JC-1 fluorescence, RPMI8226, 24 h, 100 nL compound, profiling panel (AID 1169); details: JC-1 mitochondrial potential fluorescence, higher = more signal; note: test concentration not given here
[9] = JC-1 mitochondrial signal, unstimulated MM1S myeloma – cell-based, JC-1 fluorescence, 24 h, 100 nL compound, profiling panel (AID 1170); details: MM1S mitochondrial potential, higher = more signal; note: test concentration not given here
[10] = resazurin metabolic signal in A549 cells – cell-based, resazurin fluorescence, 24 h, PK04 Diversity Set, profiling panel (AID 1171); details: A549 viability, higher = more signal, called active from +8 up or from −8 down; note: test concentration not given here
[11] = resazurin metabolic signal in HepG2 cells – cell-based, resazurin fluorescence, 24 h, PK04 Diversity Set, profiling panel (AID 1172); details: HepG2 viability, higher = more signal; note: test concentration not given here
[12] = budding yeast growth changes without added modifier – OD600, strain BY4716, 24 h, basal condition, primary screen (AID 1173); details: S. cerevisiae BY4716 growth, OD600, 24 h; higher = more signal, called active from +8 up or from −8 down
[13] = viability profiling in MM1S myeloma cells – cell-based, resazurin fluorescence, basal, 24 h, PK04 Diversity Set, profiling panel (AID 1174); details: higher = more signal, called active from +8 up or from −8 down; note: test concentration not given here
[14] = molecular target: Dihydroorotate dehydrogenase (quinone), mitochondrial (Plasmodium falciparum (isolate 3D7)) (UniProt Q08210); experiment: inhibition of P. falciparum DHODH – biochemical, C-terminal His tag, absorbance 600 nm, primary screen (AID 1175); details: PfDHODH enzyme, DCIP absorbance 600 nm; higher = more signal, called active from +8 up or from −8 down;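 note: recombinant parasite enzyme with a five histidine tag at its C terminus; test concentration not given here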
[15] = inhibition of PAO1 biofilm formation – strain PAO1, LB-PBS medium, absorbance 600 nm, primary screen (AID 1176); note: test concentration not given here; details: P. aeruginosa PAO1 growth/biofilm, A600, 12 h; higher = more signal
[16] = growth modulation of vineyard yeast isolate – strain RM11-1a, OD600, basal, 24 h, primary screen (AID 1177);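 note: cultures grown under basal conditions with no added stressor; test concentration not given here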; details: S. cerevisiae RM11-1a growth, OD600, 24 h; higher = more signal, called active from +8 up or from −8 down
[17] = growth of efflux-deficient E. coli DRC39 – strain DRC39, OD650, 24 h, E. coli filamentation inducers, primary screen (AID 1178);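 note: growth measured as culture turbidity by optical density at 650 nm; test concentration not given here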; details: E. coli DRC39 acrAB, higher = more signal, called active from +8 up or from −8 down
[18] = growth of efflux-deficient E. coli DRC39 – strain DRC39, OD650, 48 h, E. coli filamentation inducers, primary screen (AID 1179);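 note: screen aims at cell division blockers that make cells filament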; details: E. coli DRC39 delta-acrAB growth, higher = more signal, called active from +8 up or from −8 down
[19] = viability profiling in RPMI8226 myeloma cells – cell-based, resazurin fluorescence, basal, 24 h, PK04 Diversity Set, profiling panel (AID 1180); details: higher = more signal;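 note: RPMI8826 multiple myeloma cell line at 5000 cells per well; test concentration not given here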
[20] = molecular target: E3 ubiquitin-protein ligase XIAP (Homo sapiens) (UniProt P98170); experiment: small molecules binding XIAP protein – biophysical, small-molecule microarray, fluorescence 635 nm, primary screen (AID 1181); details: higher = more signal;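 note: score merges 667 nm emission and signal to noise over triplicate slides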
Sequence of E3 ubiquitin-protein ligase XIAP (Homo sapiens) (P98170 whole entry, looked up): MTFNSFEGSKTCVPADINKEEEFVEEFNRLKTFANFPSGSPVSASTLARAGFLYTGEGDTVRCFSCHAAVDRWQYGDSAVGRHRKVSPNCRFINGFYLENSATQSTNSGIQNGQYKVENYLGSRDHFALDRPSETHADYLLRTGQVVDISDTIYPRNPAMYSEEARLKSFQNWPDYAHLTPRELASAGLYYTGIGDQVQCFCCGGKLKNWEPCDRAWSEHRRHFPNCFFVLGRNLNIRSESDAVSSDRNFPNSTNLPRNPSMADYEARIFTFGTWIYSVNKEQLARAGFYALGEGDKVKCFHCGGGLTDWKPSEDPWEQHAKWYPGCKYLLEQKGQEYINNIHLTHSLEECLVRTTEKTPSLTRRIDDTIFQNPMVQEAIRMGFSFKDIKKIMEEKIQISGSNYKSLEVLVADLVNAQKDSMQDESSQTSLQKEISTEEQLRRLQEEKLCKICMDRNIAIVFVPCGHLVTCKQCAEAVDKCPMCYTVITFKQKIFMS

Sequence of Dihydroorotate dehydrogenase (quinone), mitochondrial (Plasmodium falciparum (isolate 3D7)) (Q08210 whole entry, looked up): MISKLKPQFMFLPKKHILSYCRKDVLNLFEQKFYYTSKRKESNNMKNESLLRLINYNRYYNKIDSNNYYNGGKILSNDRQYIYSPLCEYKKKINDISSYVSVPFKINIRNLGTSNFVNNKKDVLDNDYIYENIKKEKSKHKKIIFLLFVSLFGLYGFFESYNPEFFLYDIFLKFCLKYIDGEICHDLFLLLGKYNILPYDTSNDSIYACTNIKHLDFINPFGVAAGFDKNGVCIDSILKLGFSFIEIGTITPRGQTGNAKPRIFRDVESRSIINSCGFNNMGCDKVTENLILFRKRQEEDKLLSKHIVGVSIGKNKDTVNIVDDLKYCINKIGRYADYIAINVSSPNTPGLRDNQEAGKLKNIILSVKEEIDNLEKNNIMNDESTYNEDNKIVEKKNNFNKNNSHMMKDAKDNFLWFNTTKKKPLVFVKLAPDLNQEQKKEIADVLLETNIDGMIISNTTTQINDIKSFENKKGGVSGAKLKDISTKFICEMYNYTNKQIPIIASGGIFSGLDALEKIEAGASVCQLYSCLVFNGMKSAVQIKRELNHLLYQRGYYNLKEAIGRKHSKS

Row | Compound | z-score [1] | z-score [2] | z-score [3] | z-score [4] | z-score [5] | z-score [6] | z-score [7] | z-score [8] | z-score [9] | z-score [10] | z-score [11] | z-score [12] | z-score [13] | composite z-score [14] | z-score [15] | z-score [16] | z-score [17] | z-score [18] | z-score [19] | composite z-score [20]
1 | COc1ccc([Si](C)(C)[C@@H]2[C@@H](CCn3cc([C@H](O)c4ccccc4)nn3)O[C@]3(C(=O)N(C)c4ccccc43)[C@H]2C)cc1 | -0.536 | 1.27 | -1.01 | -2.69 | -3.85 | 0.988 | -0.42 (inactive) | -0.866 | -0.252 | -1.89 (inactive) | -1.46 | -0.397 (inactive) | -2.34 (inactive) | 0.283 (inactive) | 0.119 (inactive) | 1.04 (inactive) | -0.834 (inactive) | -1.33 (inactive) | -1.81 | -0.0272
2 | CCCC[C@H]1OB(O)C[C@H]2C1=C(C)Cn1c(=O)n(-c3ccccc3)c(=O)n12 | 0.673 | 0.465 | 0.173 | -0.337 | -0.108 | 0.546 | 0.299 (inactive) | -0.903 | -0.503 | 0.0548 (inactive) | 0.916 | 0.422 (inactive) | -0.441 (inactive) | -0.0299 (inactive) | -0.638 (inactive) | 0.218 (inactive) | -0.13 (inactive) | -0.605 (inactive) | 0.191 | -0.0599
3 | COc1cc2c(cc1O)C(c1ccc(CN3CCCC3)cc1)N(Cc1sc3ccccc3c1Cl)CC2 (stereo not given) | -0.42 | -0.0706 | -1.5 | -1.89 | -1.24 | -0.535 | -0.506 (inactive) | -0.105 | -0.774 | 0.835 (inactive) | -0.307 | -1.82 (inactive) | -0.527 (inactive) | -2.82 (inactive) | 0.0619 (inactive) | 0.953 (inactive) | 1.23 (inactive) | 0.25 (inactive) | -1.05 | 0.0815
4 | CS(=O)(=O)CCOC(=O)C1=CC(c2ccc(CO)cc2)=CC(c2cccs2)N(Cc2cccc(OC(F)(F)F)c2)C=C1C(=O)OCCS(C)(=O)=O (stereo not given) | 0.0527 | 0.171 | -1.31 | -3.31 | -3.27 | -2.84 | 0.384 (inactive) | -0.722 | -1.28 | -0.481 (inactive) | -0.534 | -4.14 (inactive) | -2.98 (inactive) | -1.08 (inactive) | 0.907 (inactive) | 0.267 (inactive) | -2.93 (inactive) | -3.3 (inactive) | -1.32 | -0.22
5 | CC(=O)NCCCC[C@@H]1NC(=O)[C@@H]2C[C@H](C(=O)NCc3ccc(F)cc3)[C@H](c3ccc(O)cc3)N2C1=O | -0.484 | 0.347 | -0.797 | -1.18 | -0.556 | 1.28 | 0.58 (inactive) | 0.0286 | 0.28 | 0.361 (inactive) | -0.0579 | -0.462 (inactive) | -0.276 (inactive) | -1.13 (inactive) | -0.226 (inactive) | -0.985 (inactive) | 0.304 (inactive) | -0.598 (inactive) | 0.473 | 0.105
6 | C=C[C@H](OC)[C@@H](OC(=O)Nc1ccc(SC)cc1)c1ccc(OCCO)cc1 | -0.13 | 0.559 | 0.0758 | -0.164 | 0.609 | -2.55 | 0.734 (inactive) | -0.0748 | -0.887 | -0.139 (inactive) | -0.237 | -1.95 (inactive) | -0.895 (inactive) | -1.02 (inactive) | 0.662 (inactive) | 0.39 (inactive) | 0.0364 (inactive) | 0.0255 (inactive) | -0.204 | -0.0559
7 | O=C1OCC=C[C@H]2OC34C=CCN(Cc5ccccc5)C(=O)[C@H]3N(CCCO)C(=O)[C@@H]4[C@@H]12 (stereo not given in full) | -0.518 | 0.676 | -1.28 | 0.772 | 0.0919 | 0.0708 | -0.0748 (inactive) | 0.242 | 0.252 | -0.196 (inactive) | 0.0395 | -0.616 (inactive) | -0.0608 (inactive) | -1.55 (inactive) | -0.0963 (inactive) | 0.242 (inactive) | -0.658 (inactive) | 0.122 (inactive) | -0.0906 | 0.643
8 | Cc1ccc(N2C(=O)c3ccccc3[C@](C)(C(=O)NCCN3CCOCC3)[C@@H]2c2ccc(CO)cc2)nc1 | -0.68 | 0.994 | -0.808 | 0.839 | -1.49 | 0.144 | -0.674 (inactive) | -0.628 | 0.0375 | 0.667 (inactive) | -0.946 | -0.574 (inactive) | 0.438 (inactive) | 0.255 (inactive) | 0.31 (inactive) | 0.548 (inactive) | -0.0943 (inactive) | -0.126 (inactive) | 0.274 | 0.086
9 | CO[C@H]1O[C@H](CO)[C@@H](OC(=O)Nc2cccc(F)c2)[C@H](OC(=O)Nc2ccccc2-c2ccccc2)[C@@H]1OC(=O)Nc1ccccc1-c1ccccc1 | -2.35 | 0.63 | -1.85 | -2.28 | -2.37 | -0.27 | 0.827 (inactive) | -0.877 | -1.38 | -2.79 (inactive) | -1.71 | 0.664 (inactive) | -2.52 (inactive) | -0.59 (inactive) | 1.39 (inactive) | 2.42 (inactive) | -0.798 (inactive) | 0.689 (inactive) | -1.78 | 0.117
